Of roughly 7,900 targets only a part is listed; those with a hit were picked by preference. About 0.6% of all pairs of compound and target were hits.
Experiments:
Experiment in all cases: log2 fold change, soluble protein after heating vs DMSO (PISA); higher = thermal stabilisation; K562 cells, 10 uM, 30 min; active = over 0.2 and 3.5 SD of the protein, either way, in both replicates (recomputed)
bafetinib = compound: Cc1ccc(NC(=O)c2ccc(CN3CC[C@H](N(C)C)C3)c(C(F)(F)F)c2)cc1Nc1nccc(-c2cncnc2)n1 [bafetinib]
In short: (§1)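 Quantification of soluble protein used TMTpro 16plex LC-MS/MS, with channel sums equalised. Samples were the supernatant after 21,000xg for 90 min of pooled aliquots from K562 cells (2×10^6 cells/mL) treated with 10 μM compound for 30 min, heated for 3 min over 48°C-58°C, and extracted in PBS with 0.5% NP-40 at 4°C. Values, from duplicates, describe thermal stability against control samples on a log2 fold-change scale.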

[1] = compound: Cc1cccc(CC(=O)N2CCc3c2ccc(-c2cn(C)c4ncnc(N)c24)c3F)n1
In short: as §1

nilotinib = compound: Cc1cn(-c2cc(NC(=O)c3ccc(C)c(Nc4nccc(-c5cccnc5)n4)c3)cc(C(F)(F)F)c2)cn1 [nilotinib]
In short: as §1

[2] = compound: Cc1nc(Nc2n[nH]c3c2CN(C(=O)N[C@H](CN(C)C)c2ccccc2)C3(C)C)c2sccc2n1
In short: as §1

dasatinib = compound: Cc1nc(Nc2ncc(C(=O)Nc3c(C)cccc3Cl)s2)cc(N2CCN(CCO)CC2)n1 [dasatinib]
In short: as §1

[3] = compound: Cc1ncc(-c2ccnc(Nc3ccc(S(C)(=O)=O)cc3)n2)n1C(C)C
In short: as §1

[4] = compound: Cn1cc(-c2ccc3c(c2)CCN3C(=O)Cc2cccc(C(F)(F)F)c2)c2c(N)ncnc21
In short: as §1

[5] = compound: Cn1cc(-c2ccc3nnc(C(F)(F)c4ccc5ncccc5c4)n3n2)cn1
In short: as §1

tipifarnib = compound: Cn1cncc1[C@@](N)(c1ccc(Cl)cc1)c1ccc2c(c1)c(-c1cccc(Cl)c1)cc(=O)n2C [tipifarnib]
In short: as §1

mubritinib = compound: FC(F)(F)c1ccc(/C=C/c2nc(COc3ccc(CCCCn4ccnn4)cc3)co2)cc1 [mubritinib]
In short: as §1

Measured: log2 fold change

ALKBH5 (UniProt Q6P6C2)
inactive: bafetinib 0.038 | [1] -0.15 | nilotinib 0.018 | [2] -0.025 | dasatinib 0.014 | [3] 0.011 | [4] -0.042 | [5] 0.011 | tipifarnib 0.077 | mubritinib -0.019

ATP6AP1 (UniProt Q15904)
inactive: bafetinib -0.052 | [1] 0.025 | nilotinib 0.024 | [2] -0.041 | dasatinib 0.016 | [3] -0.041 | [4] -0.081 | [5] -0.064 | tipifarnib 0.011 | mubritinib -0.051

BCLAF1 (UniProt Q9NYF8)
Chain of UniProt Q9NYF8 (Q9NYF8 whole entry, looked up): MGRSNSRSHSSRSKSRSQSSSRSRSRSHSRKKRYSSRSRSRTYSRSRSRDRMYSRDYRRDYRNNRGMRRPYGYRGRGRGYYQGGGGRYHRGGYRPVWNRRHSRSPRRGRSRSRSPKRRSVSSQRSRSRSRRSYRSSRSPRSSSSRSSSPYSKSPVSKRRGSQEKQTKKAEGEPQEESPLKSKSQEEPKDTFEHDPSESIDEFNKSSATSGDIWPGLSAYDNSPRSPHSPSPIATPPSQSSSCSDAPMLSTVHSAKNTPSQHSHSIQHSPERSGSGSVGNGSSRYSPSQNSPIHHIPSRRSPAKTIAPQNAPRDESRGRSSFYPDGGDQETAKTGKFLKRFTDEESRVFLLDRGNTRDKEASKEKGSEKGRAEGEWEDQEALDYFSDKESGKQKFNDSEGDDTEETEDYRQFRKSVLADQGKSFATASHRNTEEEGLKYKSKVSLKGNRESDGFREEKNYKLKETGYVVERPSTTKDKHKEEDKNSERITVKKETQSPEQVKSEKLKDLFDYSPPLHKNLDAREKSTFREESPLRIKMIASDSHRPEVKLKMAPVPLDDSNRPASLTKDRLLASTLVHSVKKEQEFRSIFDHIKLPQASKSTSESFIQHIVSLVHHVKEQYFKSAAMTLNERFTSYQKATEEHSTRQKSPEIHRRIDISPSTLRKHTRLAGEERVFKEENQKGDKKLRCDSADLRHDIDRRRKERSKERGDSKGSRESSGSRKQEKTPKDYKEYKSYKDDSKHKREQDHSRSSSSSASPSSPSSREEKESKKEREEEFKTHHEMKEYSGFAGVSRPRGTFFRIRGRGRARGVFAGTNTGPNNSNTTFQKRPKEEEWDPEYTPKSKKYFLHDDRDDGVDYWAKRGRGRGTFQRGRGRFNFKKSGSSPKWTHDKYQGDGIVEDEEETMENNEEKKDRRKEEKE
active: [2] -0.609
inactive: bafetinib -0.028 | [1] 0.059 | nilotinib 0.02 | dasatinib 0.081 | [3] -0.14 | [4] -0.018 | [5] -0.065 | tipifarnib -0.005 | mubritinib 0.031

ATAD3B (UniProt Q5T9A4)
inactive: bafetinib -0.014 | [1] 0.018 | nilotinib -0.072 | [2] -0.039 | dasatinib -0.099 | [3] 0.027 | [4] -0.103 | [5] -0.186 | tipifarnib 0.03 | mubritinib -0.37

ARMC10 (UniProt Q8N2F6)
inactive: bafetinib 0.046 | [1] 0.015 | nilotinib -0.063 | [2] -0.034 | dasatinib -0.125 | [3] -0.012 | [4] -0.052 | [5] -0.115 | tipifarnib 0.001 | mubritinib -0.096

ARL1 (UniProt P40616)
Chain of UniProt P40616 (P40616 whole entry, looked up): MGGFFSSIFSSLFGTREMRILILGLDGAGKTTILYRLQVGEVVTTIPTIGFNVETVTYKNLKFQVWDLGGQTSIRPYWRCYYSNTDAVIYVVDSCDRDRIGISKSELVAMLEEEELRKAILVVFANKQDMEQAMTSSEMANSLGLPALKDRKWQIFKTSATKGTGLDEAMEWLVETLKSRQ
inactive: bafetinib 0.114 | [1] 0.205 | nilotinib -0.174 | [2] -0.017 | dasatinib -0.131 | [3] 0.096 | [4] 0.055 | [5] 0.019 | tipifarnib -0.123 | mubritinib -0.046

ASS1 (UniProt P00966)
inactive: bafetinib -0.113 | [1] -0.001 | nilotinib -0.017 | [2] 0.021 | dasatinib 0.013 | [3] -0.017 | [4] 0.093 | [5] 0.06 | tipifarnib 0.005 | mubritinib 0.009

BST2 (UniProt Q10589)
Chain of UniProt Q10589 (Q10589 whole entry, looked up): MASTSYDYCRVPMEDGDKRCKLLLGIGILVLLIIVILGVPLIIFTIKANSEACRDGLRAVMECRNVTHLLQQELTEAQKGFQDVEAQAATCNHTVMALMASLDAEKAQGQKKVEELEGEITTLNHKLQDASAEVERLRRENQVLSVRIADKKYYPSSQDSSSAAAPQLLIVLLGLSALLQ
inactive: bafetinib 0.061 | [1] -0.009 | nilotinib 0.048 | [2] -0.059 | dasatinib -0.016 | [3] -0.096 | [4] -0.052 | [5] 0.029 | tipifarnib 0.036 | mubritinib -0.015

ACO2 (UniProt Q99798)
active: mubritinib -0.522
inactive: bafetinib 0.021 | [1] -0.025 | nilotinib -0.02 | [2] 0.013 | dasatinib -0.118 | [3] -0.013 | [4] 0.043 | [5] -0.016 | tipifarnib -0.064

ACBD6 (UniProt Q9BR61)
Chain of UniProt Q9BR61 (Q9BR61 whole entry, looked up): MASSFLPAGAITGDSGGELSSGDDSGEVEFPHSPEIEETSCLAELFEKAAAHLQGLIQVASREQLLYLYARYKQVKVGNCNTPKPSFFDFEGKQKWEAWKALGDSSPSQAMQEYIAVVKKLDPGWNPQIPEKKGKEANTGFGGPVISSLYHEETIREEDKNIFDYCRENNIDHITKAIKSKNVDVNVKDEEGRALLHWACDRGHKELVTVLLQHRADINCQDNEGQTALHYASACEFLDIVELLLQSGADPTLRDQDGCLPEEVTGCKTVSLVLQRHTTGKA
inactive: bafetinib -0.058 | [1] 0.063 | nilotinib 0.017 | [2] -0.085 | dasatinib -0.23 | [3] 0.057 | [4] -0.053 | [5] 0.056 | tipifarnib -0.072 | mubritinib -0.085

APLP2 (UniProt Q06481)
inactive: bafetinib 0.054 | [1] -0.063 | nilotinib 0.156 | [2] -0.144 | dasatinib 0.118 | [3] 0.052 | [4] -0.007 | [5] -0.164 | tipifarnib -0.01 | mubritinib -0.011

AP2B1 isoform 2 (UniProt P63010)
inactive: bafetinib 0.024 | [1] -0.01 | nilotinib -0.019 | [2] 0.019 | dasatinib 0.035 | [3] -0.032 | [4] -0.029 | [5] 0.004 | tipifarnib -0.014 | mubritinib -0.01

APOH (UniProt P02749)
active: bafetinib -1.07
inactive: [1] 0.083 | nilotinib 0 | [2] 0.031 | dasatinib -0.281 | [3] 0.392 | [4] 0.145 | [5] -0.167 | tipifarnib 0.085 | mubritinib -0.346

AURKA (UniProt O14965)
Chain of UniProt O14965 (O14965 whole entry, looked up): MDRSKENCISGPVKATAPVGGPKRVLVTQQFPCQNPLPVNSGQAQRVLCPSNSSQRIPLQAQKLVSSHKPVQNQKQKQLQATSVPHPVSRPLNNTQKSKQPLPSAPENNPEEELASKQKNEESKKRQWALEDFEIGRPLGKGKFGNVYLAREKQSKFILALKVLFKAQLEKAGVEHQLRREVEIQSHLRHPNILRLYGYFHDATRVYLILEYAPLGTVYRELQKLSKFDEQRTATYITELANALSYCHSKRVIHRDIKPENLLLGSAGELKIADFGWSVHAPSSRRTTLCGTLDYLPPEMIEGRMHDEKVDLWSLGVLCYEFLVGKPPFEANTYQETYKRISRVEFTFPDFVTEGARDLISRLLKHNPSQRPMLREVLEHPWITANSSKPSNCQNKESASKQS
inactive: bafetinib 0.103 | [1] -0.113 | nilotinib -0.001 | dasatinib 0.365 | [3] 0.47 | [4] 0.073 | [5] -0.016 | tipifarnib -0.054 | mubritinib -0.078
active: [2] 0.699

ATAD1 (UniProt Q8NBU5)
inactive: bafetinib -0.007 | [1] 0.048 | nilotinib 0.02 | [2] -0.008 | dasatinib -0.033 | [3] -0.002 | [4] 0.037 | [5] -0.026 | tipifarnib 0.014 | mubritinib -0.028

ATP5ME (UniProt P56385)
Chain of UniProt P56385 (P56385 whole entry, looked up): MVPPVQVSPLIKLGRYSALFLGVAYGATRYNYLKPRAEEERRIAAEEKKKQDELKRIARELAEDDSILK
inactive: bafetinib -0.071 | [1] -0.051 | nilotinib 0.022 | [2] 0.008 | dasatinib 0.084 | [3] -0.046 | [4] 0.001 | [5] 0.103 | tipifarnib -0.031 | mubritinib 0.023

ADPRHL2 (UniProt Q9NX46)
inactive: bafetinib 0.201 | [1] 0.029 | nilotinib 0.013 | [2] 0.164 | dasatinib -0.034 | [3] 0.124 | [4] 0.082 | [5] 0.052 | tipifarnib -0.159
active: mubritinib 0.349

ATL2 (UniProt Q8NHH9)
inactive: bafetinib 0.026 | [1] 0.034 | nilotinib 0.081 | [2] -0.008 | dasatinib -0.129 | [3] 0.031 | [4] 0.083 | [5] 0.18 | tipifarnib -0.014 | mubritinib 0.104

ABCB6 (UniProt Q9NP58)
inactive: bafetinib -0.035 | [1] 0.014 | nilotinib 0.022 | [2] 0.032 | dasatinib -0.001 | [3] 0.024 | [4] 0 | [5] -0.025 | tipifarnib 0.005 | mubritinib 0.001

AASDH (UniProt Q4L235)
inactive: bafetinib -0.065 | [1] -0.008 | nilotinib -0.079 | [2] -0.149 | dasatinib 0.063 | [3] 0.173 | [4] 0.045 | [5] 0.024 | tipifarnib 0.058 | mubritinib 0.144

ATP13A3 (UniProt Q9H7F0)
inactive: bafetinib -0.067 | [1] 0.116 | nilotinib -0.015 | [2] -0.06 | dasatinib 0.008 | [3] 0.024 | [4] -0.099 | [5] 0.002 | tipifarnib 0.098 | mubritinib -0.049

BAIAP2 (UniProt Q9UQB8)
inactive: bafetinib -0.009 | [1] 0.032 | nilotinib -0.061 | [2] -0.05 | dasatinib -0.066 | [3] -0.038 | [4] 0.03 | [5] -0.032 | tipifarnib -0.035 | mubritinib 0.06

AGRN (UniProt O00468)
Chain of UniProt O00468 (O00468 whole entry, looked up): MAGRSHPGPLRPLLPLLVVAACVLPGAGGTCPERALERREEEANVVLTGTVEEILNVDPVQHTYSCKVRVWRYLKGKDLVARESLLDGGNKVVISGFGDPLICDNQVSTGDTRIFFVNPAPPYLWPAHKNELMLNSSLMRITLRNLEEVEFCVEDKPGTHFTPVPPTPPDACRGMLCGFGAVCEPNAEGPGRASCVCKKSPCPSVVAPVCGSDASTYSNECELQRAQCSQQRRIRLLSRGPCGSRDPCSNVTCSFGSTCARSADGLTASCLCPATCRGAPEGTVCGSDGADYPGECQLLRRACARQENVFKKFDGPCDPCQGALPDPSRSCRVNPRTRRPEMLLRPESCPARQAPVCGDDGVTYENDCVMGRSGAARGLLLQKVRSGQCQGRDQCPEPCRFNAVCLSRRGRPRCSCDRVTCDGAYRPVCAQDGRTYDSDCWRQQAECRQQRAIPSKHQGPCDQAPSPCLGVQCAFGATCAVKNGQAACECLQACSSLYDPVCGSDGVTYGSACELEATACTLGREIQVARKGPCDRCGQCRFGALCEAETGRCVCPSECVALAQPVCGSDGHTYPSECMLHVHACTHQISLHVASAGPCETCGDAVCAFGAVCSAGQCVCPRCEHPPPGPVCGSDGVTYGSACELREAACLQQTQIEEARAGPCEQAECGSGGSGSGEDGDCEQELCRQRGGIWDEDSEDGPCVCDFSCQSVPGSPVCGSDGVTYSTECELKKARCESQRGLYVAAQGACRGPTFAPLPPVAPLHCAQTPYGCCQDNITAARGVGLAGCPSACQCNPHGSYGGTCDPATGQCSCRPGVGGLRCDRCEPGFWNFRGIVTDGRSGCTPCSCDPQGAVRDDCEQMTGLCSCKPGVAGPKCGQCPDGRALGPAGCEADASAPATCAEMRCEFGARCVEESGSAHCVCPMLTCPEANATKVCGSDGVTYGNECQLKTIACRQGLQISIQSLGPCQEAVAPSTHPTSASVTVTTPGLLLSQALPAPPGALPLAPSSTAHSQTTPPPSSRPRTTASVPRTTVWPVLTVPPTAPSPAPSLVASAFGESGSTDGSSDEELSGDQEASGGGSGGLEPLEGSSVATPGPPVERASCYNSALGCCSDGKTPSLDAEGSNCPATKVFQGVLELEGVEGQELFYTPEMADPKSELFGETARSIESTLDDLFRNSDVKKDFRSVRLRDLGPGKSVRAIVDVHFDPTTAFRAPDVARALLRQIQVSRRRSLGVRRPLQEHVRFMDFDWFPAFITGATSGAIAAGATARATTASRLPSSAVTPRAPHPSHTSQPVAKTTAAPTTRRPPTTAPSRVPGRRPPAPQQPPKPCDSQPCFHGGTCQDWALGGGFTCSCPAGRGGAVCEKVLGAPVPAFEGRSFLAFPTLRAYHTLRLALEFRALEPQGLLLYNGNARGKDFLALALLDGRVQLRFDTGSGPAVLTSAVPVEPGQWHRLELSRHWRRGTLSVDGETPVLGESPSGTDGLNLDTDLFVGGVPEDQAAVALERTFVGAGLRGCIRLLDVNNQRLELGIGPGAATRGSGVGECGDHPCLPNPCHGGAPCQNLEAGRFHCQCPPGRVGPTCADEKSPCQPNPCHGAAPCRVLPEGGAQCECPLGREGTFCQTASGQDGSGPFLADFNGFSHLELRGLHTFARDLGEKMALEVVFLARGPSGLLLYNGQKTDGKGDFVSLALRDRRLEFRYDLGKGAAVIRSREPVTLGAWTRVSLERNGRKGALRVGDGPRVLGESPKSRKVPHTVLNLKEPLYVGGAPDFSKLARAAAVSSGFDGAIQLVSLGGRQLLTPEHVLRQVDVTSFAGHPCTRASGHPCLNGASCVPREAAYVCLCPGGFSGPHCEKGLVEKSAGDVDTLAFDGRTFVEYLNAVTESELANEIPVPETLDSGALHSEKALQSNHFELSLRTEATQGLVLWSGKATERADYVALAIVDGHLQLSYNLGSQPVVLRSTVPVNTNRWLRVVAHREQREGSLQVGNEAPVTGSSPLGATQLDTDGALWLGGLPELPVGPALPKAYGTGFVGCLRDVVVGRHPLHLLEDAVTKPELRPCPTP
inactive: bafetinib 0.006 | [1] 0.001 | nilotinib -0.034 | [2] -0.035 | dasatinib 0.355 | [3] -0.086 | [4] 0.03 | [5] 0.162 | tipifarnib 0.165 | mubritinib -0.079

AP2A1 (UniProt O95782)
inactive: bafetinib 0.052 | [1] 0.024 | nilotinib -0.008 | [2] -0.008 | dasatinib 0.045 | [3] -0.079 | [4] -0.007 | [5] -0.066 | tipifarnib -0.051 | mubritinib -0.011

ATP11A (UniProt P98196)
inactive: bafetinib -0.028 | [1] -0.002 | nilotinib 0.113 | [2] -0.012 | dasatinib -0.01 | [3] 0.029 | [4] -0.006 | [5] 0.01 | tipifarnib 0.051 | mubritinib 0.056

ATAD3A isoform 2 (UniProt Q9NVI7)
Chain of UniProt Q9NVI7 (Q9NVI7 whole entry, looked up): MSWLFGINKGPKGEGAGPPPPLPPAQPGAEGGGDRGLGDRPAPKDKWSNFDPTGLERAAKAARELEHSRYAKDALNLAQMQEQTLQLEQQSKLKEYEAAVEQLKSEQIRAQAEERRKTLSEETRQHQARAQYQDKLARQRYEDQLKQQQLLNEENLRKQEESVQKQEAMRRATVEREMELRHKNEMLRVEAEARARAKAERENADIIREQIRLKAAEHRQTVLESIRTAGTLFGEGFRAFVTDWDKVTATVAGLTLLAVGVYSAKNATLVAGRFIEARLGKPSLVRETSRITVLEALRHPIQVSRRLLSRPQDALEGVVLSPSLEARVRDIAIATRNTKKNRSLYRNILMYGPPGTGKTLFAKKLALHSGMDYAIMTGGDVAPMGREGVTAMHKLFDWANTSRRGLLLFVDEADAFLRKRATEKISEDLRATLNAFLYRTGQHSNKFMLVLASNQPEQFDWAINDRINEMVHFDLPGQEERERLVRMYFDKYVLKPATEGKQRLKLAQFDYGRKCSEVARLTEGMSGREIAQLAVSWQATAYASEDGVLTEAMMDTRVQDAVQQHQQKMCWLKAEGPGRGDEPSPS
inactive: bafetinib -0.104 | [1] 0.035 | nilotinib -0.141 | [2] -0.053 | dasatinib -0.094 | [3] 0 | [4] -0.082 | [5] -0.101 | tipifarnib 0.097 | mubritinib -0.215

ATP6V1C1 (UniProt P21283)
inactive: bafetinib -0.083 | [1] 0.063 | nilotinib -0.137 | [2] -0.191 | dasatinib -0.045 | [3] 0.115 | [4] -0.083 | [5] -0.105 | tipifarnib 0.03 | mubritinib 0.083

ACIN1 (UniProt Q9UKV3)
inactive: bafetinib 0.022 | [1] -0.037 | nilotinib 0.086 | dasatinib 0.016 | [3] -0.065 | [4] 0.117 | [5] -0.027 | tipifarnib 0.026 | mubritinib 0.049
active: [2] -0.444

ATP9B (UniProt O43861)
inactive: bafetinib -0.042 | [1] -0.042 | nilotinib -0.147 | [2] -0.149 | dasatinib -0.067 | [3] 0.038 | [4] 0.037 | [5] -0.096 | tipifarnib 0.121 | mubritinib 0.069

BAD (UniProt Q92934)
Chain of UniProt Q92934 (Q92934 whole entry, looked up): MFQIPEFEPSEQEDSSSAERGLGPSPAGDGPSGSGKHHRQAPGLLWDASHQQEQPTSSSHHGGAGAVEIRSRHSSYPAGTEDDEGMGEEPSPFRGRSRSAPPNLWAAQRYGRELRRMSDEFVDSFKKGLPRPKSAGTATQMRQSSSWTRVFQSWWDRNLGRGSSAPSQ
inactive: bafetinib -0.151 | [1] -0.046 | nilotinib 0.034 | [2] 0.009 | dasatinib 0.092 | [3] -0.069 | [4] 0.077 | [5] 0.076 | tipifarnib -0.005 | mubritinib -0.046

Reference: the supplement of paper PMC10849652
